Measured values reported in PubChem BioAssay (NCATS).
Results filed as inconclusive are left out. Where a call stands in place of a potency, no number is given. Activity calls are given as the source filed them. The call rests on the fitted dose curve; in most records, active means well fitted inhibition curve with a large enough effect; inconclusive means small, poorly fitted or top-dose-only effect; inactive means flat fitted curve, though single readings scatter.

Assay: qHTS for Inhibitors of Plasmodium falciparum (7G8) proliferation (AID 504316); further: nearly all actives have a fitted effect of over 65% in size
Conditions: P. falciparum 7G8 in erythrocytes, SYBR Green DNA, 72 h; series mostly up to 6.7 µM
Procedure, shortened: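 Erythrocytes infected with P. falciparum line (0.3% parasitemia, 2.5% hematocrit final) incubated with compounds 72 h at 37 °C, 5% CO2; SYBR Green lysis buffer added, fluorescence read next day. Normalized to 0.29 uM artemisinin and DMSO.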
Potency means the concentration at half of the fitted maximal effect.

Compound	Potency
CCC(C)CN1C(=O)NC(c2ccccc2)C(C(=O)OC)=C1C (centres undefined)	inactive
COC(=O)NC(c1ccccc1)c1c[nH]c2ccc(OC)cc12 (centres undefined)	inactive
O=C1Nc2cccc(Br)c2[C@@]12O[C@H](COc1ccccc1)CC1=CCCC12 (some centres undefined)	inactive
CC12C=C(C=CCCc3ccco3)C(C)(C1)C(CCc1ccco1)CC2=O (centres undefined)	inactive
CC1(OC(=O)c2ccco2)C(=O)C=C2C=C(c3ccsc3)OC=C2C1=O (centres undefined)	inactive
CCCNC(=O)OC[C@H]1O[C@H](CCON=C(C)CCN2CCCc3nc(C)c(C)cc32)C=C[C@H]1Oc1ccc(OC)cc1	1350 nM (active)
C=C(C#Cc1ccc(OC)cc1)CCN1C=C(C(=O)OCC)C(c2ccccc2)NC1=O (centres undefined)	inactive
COc1ccc([C@]23Cc4ccccc4[C@H](O2)C2=C(O3)C(=O)c3ccccc3C2=O)cc1	1690 nM (active)
CC(C)=CCN1C(=O)[C@]2(O[C@H](C)CC3=CCCC32)c2c(Br)cccc21 (some centres undefined)	inactive
COc1ccc(COC(=O)NN=C2C[C@@H](O)[C@@H](O)[C@@H]3[C@H]4C(=O)N([C@@H](C)c5ccccc5)C(=O)[C@@H]4CC[C@H]23)cc1	inactive
N#CCCCSc1nnnn1-c1cc(C(F)(F)F)cc(C(F)(F)F)c1	inactive
COC(=O)C1=C(C)N(CCC(C)O)C(=O)N(C(C)=O)C1c1ccccc1 (centres undefined)	inactive
Cc1ccccc1Nc1oc(-c2ccccc2)nc1-c1ccccc1	1690 nM (active)
COc1ccc(NC2=CC(c3ccccc3)N(c3ccc(OC)cc3)C2=O)cc1 (centres undefined)	inactive
C=CCN=C1NC(c2cccc(F)c2)C(C(=O)OC)=C(C)N1Cc1ccccc1 (centres undefined)	inactive
CCCNC(=O)OC[C@H]1O[C@H](CCON=C(C)CCC(=O)OC[C@H]2O[C@H](C#Cc3ccccc3)C=C[C@H]2Oc2ccc(C)cc2)C=C[C@H]1Oc1ccc(OC)cc1	inactive
C[C@@H]1C=CCCO[C@]12C(=O)N(Cc1ccc(Br)cc1)c1cccc(Br)c12	inactive
COCCN1C(=O)C2=C(C1=O)C1N(C)c3ccccc3[C@@]13C[C@@H](CO)N(S(=O)(=O)c1ccc(OC)cc1)C3=N2 (some centres undefined)	inactive
CC(=O)C1=C(C)N(Cc2ccccc2)C(=O)NC1c1ccc(Br)cc1 (centres undefined)	inactive
CCN1C(=O)[C@@H]2[C@H]3[C@H](O)[C@H](O)CC(=NO[C@H](C)c4cn([C@@H]5COC[C@@H]5O)nn4)[C@@H]3CC[C@H]2C1=O	inactive
C=CC[C@@H]1C=C[C@H](ON=C(C)CCN2CCCc3nc(C)c(C)cc32)[C@H](CO)O1	75.7 nM (active)
CCN1C(=O)NC(c2ccco2)C(C(C)=O)=C1C (centres undefined)	inactive
COc1ccc([C@]23Cc4ccccc4[C@H](O2)c2c(c4ccc(OC)cc4oc2=O)O3)cc1	1690 nM (active)
CCOC(=O)OC[C@H]1O[C@H](C#Cc2ccc(C(C)(C)C)cc2)C=C[C@H]1OC(=O)OCC	2130 nM (active)
C=CCN=C1NC(CCc2ccccc2)C(C(=O)OC)=C(C)N1CC (centres undefined)	inactive
CCOC(=O)CCN1C(=O)[C@@H]2[C@H]3[C@H](O)[C@H](O)CC(=NNC(=O)OCc4ccccc4)[C@H]3CC[C@H]2C1=O	inactive
C=CCCC1(C(=O)c2ccccc2)C(=O)C(CC=C(C)C)=C(OC)C(CC=C(C)C)(CCC=C(C)C)C1=O (centres undefined)	1510 nM (active)
C[C@@H]1CC[C@H]2C(=O)O[C@H](COc3ccc(C(C)(C)C)cc3)CN2[C@@H]1c1ccc(Br)cc1	inactive
COC(=O)c1ccc(CN2C(=O)[C@]3(OCCC=C[C@@H]3C)c3ccccc32)cc1	inactive
